Results filed as inconclusive are left out. Calls of active or inactive are those of the source. Unless noted, the call rests on the fitted dose curve; in most records, active means well fitted curve in the direction sought with a large enough effect; inconclusive means small, poorly fitted or top-dose-only effect, or another doubt; inactive means no such curve, though single readings can be large; an effect the other way counts as inactive or inconclusive.
Experiments:
[1] = biological target: ATP-dependent 6-phosphofructokinase (Trypanosoma brucei brucei) (UniProt O15648); test: qHTS Assay to Find Inhibitors of T. brucei phosphofructokinase: hit validation (AID 492961); further: on the % scale 0 is the no-effect control and ±100 the full control effect
Method in brief: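 Luminescence from ADP-Glo reports ADP generated as T. brucei PFK (1.25 nM) phosphorylates 0.5 mM fructose-6-phosphate using 0.1 mM ATP. Reactions ran 45 min at room temperature, pH 8.0.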

[2] = biological target: Ubiquitin carboxyl-terminal hydrolase 1 (Homo sapiens) (UniProt O94782); test: Inhibitors of USP1/UAF1: Pilot qHTS (AID 504865);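 further: rhodamine fluorescence freed from ubiquitin-rhodamine substrate followed over time; top concentration of the series differs between compounds; on the % scale 0 is the no-effect control and ±100 the full control effect; nearly all actives have a fitted effect of over 35% in size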
Method in brief: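 Deubiquitinase activity followed as kinetic rhodamine fluorescence release from 150 nM Ub-Rho. 1 nM USP1/UAF1 with compound, after 15 min room-temperature preincubation, in HEPES pH 7.8 buffer containing TCEP, EDTA, BSA and Tween-20.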

[3] = biological target: Luciferin 4-monooxygenase (Photinus pyralis) (UniProt P08659); test: Biochemical firefly luciferase enzyme assay for NPC (AID 624030);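 further: purified P. pyralis luciferase at 10 nM with luciferin and ATP substrate; 0% = DMSO and -100% = full luciferase inhibition by PTC124 control; nearly all actives have a fitted effect of over 70% in size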
Method in brief: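 Purified P. pyralis luciferase at 10 nM in 50 mM Tris Acetate (final), luminescence read within 5 minutes of enzyme addition to compounds. Activity normalised to PTC124 versus DMSO; concentration-response curves classed by r2, magnitude and activity.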

[4] = S16 Schwann cell PMP22 intronic element beta-lactamase assay (AID 624044; calls by dose curve;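 further: 0% = DMSO and -100% = potassium clavulanate positive control; nearly all actives have a fitted effect of over 15% in size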); conditions: S16 rat Schwann cells, PMP22 element beta-lactamase FRET, 24 h; ratio activity, negative = inhibition: at 38.3 µM (top of the series) unless noted
Method in brief: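 Beta-lactamase reporter under a PMP22 intronic regulatory element in stable S16 rat Schwann cells; 24 h compound exposure. 460 nm blue signal normalized between DMSO (0%) and potassium clavulanate, with 535 nm FRET tracking viability; curves classed by r2 and response.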

[5] = biological target: Glutathione peroxidase 1 (Homo sapiens) (UniProt P07203); test: Primary qHTS Assay for Inhibitors of Recombinant Selenoprotein Glutathione Peroxidase 1 (GPX1) (AID 1845191); further: nearly all actives have a fitted effect of over 65% in size
Method in brief: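 GR-coupled readout: NADPH consumption tracked by fluorescence, ex 340/em 450 nm, at t=0 and after 15 min at RT. Final mix 10 nM GPX1, 1 mM GSH, 0.5 mM CHP, 0.5 mM NADPH, 100 nM GR, 0.01% BSA, following 30 min enzyme–compound preincubation.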

[6] = biological target: Phospholipid hydroperoxide glutathione peroxidase GPX4 (Homo sapiens) (UniProt P36969); test: Primary qHTS Assay for Inhibitors of Recombinant Selenoprotein Glutathione Peroxidase 4 (GPX4) (AID 1845192); further: on the % scale 0 is the no-effect control and ±100 the full control effect; nearly all actives have a fitted effect of over 65% in size
Method in brief: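 Steps: GPX4 plus compound, 30 min RT; add GR/GSH/NADPH master mix; start with cumene hydroperoxide; read 340/450 nm fluorescence at 0 and 15 min. Finals were 200 nM GPX4, 1 mM GSH, 0.5 mM CHP, 0.5 mM NADPH, 100 nM GR.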

[7] = qHTS profiling for inhibitors of Plasmodium falciparum proliferation (AID 504749); further: nearly all actives have a fitted effect of over 60% in size; further: potency means the concentration at half of the fitted maximal effect;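 on activity, negative = inhibition: 0% = DMSO vehicle and full inhibition = artemisinin control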; conditions: P. falciparum in erythrocytes, SYBR Green DNA, 72 h, at 28.7 µM (top of the series)
Method in brief: (§1)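 SYBR Green fluorescence (ex 485 nm, em 535 nm) reports parasite DNA after 72 h compound exposure of infected red cells at 0.3% parasitemia, 2.5% hematocrit; signal normalized to 0.29 uM artemisinin and vehicle wells.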

3D7 = test: as above; conditions: P. falciparum in erythrocytes, SYBR Green DNA, 72 h; series mostly up to 28.7 µM
Method in brief: as §1

7G8 = test: as above; conditions: P. falciparum in erythrocytes, SYBR Green DNA, 72 h; series mostly up to 12.8 µM
Method in brief: as §1

AA1029 = test: as above; conditions: P. falciparum in erythrocytes, SYBR Green DNA, 72 h; series mostly up to 28.7 µM
Method in brief: as §1

ATS189 = test: as above; conditions: P. falciparum in erythrocytes, SYBR Green DNA, 72 h; series mostly up to 28.7 µM
Method in brief: as §1

ATS95 = test: as above; conditions: P. falciparum in erythrocytes, SYBR Green DNA, 72 h; series mostly up to 28.7 µM
Method in brief: as §1

C2A = test: as above; conditions: P. falciparum in erythrocytes, SYBR Green DNA, 72 h; series mostly up to 28.7 µM
Method in brief: as §1

CP185 = test: as above; conditions: P. falciparum in erythrocytes, SYBR Green DNA, 72 h; series mostly up to 28.7 µM
Method in brief: as §1

CP191 = test: as above; conditions: P. falciparum in erythrocytes, SYBR Green DNA, 72 h; series mostly up to 28.7 µM
Method in brief: as §1

CP192 = test: as above; conditions: P. falciparum in erythrocytes, SYBR Green DNA, 72 h; series mostly up to 28.7 µM
Method in brief: as §1

CP194 = test: as above; conditions: P. falciparum in erythrocytes, SYBR Green DNA, 72 h; series mostly up to 28.7 µM
Method in brief: as §1

CP201 = test: as above; conditions: P. falciparum in erythrocytes, SYBR Green DNA, 72 h; series mostly up to 28.7 µM
Method in brief: as §1

CP211 = test: as above; conditions: P. falciparum in erythrocytes, SYBR Green DNA, 72 h; series mostly up to 28.7 µM
Method in brief: as §1

CP215 = test: as above; conditions: P. falciparum in erythrocytes, SYBR Green DNA, 72 h; series mostly up to 28.7 µM
Method in brief: as §1

CP217 = test: as above; conditions: P. falciparum in erythrocytes, SYBR Green DNA, 72 h; series mostly up to 28.7 µM
Method in brief: as §1

CP238 = test: as above; conditions: P. falciparum in erythrocytes, SYBR Green DNA, 72 h; series mostly up to 28.7 µM
Method in brief: as §1

CP247 = test: as above; conditions: P. falciparum in erythrocytes, SYBR Green DNA, 72 h; series mostly up to 28.7 µM
Method in brief: as §1

CP250 = test: as above; conditions: P. falciparum in erythrocytes, SYBR Green DNA, 72 h; series mostly up to 12.8 µM
Method in brief: as §1

CP252 = test: as above; conditions: P. falciparum in erythrocytes, SYBR Green DNA, 72 h; series mostly up to 12.8 µM
Method in brief: as §1

Chain of Glutathione peroxidase 1 (Homo sapiens) (P07203 whole entry, looked up): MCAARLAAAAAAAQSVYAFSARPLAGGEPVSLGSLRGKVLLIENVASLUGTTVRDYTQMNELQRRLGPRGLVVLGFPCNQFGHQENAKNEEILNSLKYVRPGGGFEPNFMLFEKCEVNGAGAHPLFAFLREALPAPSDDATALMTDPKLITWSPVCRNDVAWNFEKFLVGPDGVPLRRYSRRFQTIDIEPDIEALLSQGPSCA
Chain of Phospholipid hydroperoxide glutathione peroxidase GPX4 (Homo sapiens) (P36969 whole entry, looked up): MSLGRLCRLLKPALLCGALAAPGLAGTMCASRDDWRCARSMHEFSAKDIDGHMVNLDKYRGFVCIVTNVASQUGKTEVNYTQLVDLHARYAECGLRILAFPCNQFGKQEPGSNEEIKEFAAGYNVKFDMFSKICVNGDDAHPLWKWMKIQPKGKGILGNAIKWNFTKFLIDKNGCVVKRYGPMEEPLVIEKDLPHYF
Chain of Ubiquitin carboxyl-terminal hydrolase 1 (Homo sapiens) (O94782 whole entry, looked up): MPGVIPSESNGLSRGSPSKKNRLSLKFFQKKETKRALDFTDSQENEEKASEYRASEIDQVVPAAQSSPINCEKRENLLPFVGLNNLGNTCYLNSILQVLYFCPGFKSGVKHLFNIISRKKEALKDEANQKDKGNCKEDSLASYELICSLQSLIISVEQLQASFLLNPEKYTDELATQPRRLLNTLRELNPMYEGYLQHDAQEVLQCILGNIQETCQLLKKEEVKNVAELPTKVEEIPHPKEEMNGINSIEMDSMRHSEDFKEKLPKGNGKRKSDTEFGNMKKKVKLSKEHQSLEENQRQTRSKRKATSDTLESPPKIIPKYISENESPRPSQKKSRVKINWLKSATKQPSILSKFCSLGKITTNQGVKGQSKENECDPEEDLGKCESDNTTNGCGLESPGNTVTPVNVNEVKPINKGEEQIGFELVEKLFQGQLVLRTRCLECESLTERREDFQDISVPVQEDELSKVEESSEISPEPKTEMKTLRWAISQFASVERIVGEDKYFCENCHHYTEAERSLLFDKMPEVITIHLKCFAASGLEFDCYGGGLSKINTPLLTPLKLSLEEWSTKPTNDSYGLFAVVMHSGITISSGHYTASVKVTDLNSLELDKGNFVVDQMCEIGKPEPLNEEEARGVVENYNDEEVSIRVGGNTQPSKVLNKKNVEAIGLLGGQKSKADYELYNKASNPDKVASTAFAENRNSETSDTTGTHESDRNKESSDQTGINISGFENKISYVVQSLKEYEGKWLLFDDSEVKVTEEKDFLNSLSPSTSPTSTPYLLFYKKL
Chain of ATP-dependent 6-phosphofructokinase (Trypanosoma brucei brucei) (O15648 whole entry, looked up): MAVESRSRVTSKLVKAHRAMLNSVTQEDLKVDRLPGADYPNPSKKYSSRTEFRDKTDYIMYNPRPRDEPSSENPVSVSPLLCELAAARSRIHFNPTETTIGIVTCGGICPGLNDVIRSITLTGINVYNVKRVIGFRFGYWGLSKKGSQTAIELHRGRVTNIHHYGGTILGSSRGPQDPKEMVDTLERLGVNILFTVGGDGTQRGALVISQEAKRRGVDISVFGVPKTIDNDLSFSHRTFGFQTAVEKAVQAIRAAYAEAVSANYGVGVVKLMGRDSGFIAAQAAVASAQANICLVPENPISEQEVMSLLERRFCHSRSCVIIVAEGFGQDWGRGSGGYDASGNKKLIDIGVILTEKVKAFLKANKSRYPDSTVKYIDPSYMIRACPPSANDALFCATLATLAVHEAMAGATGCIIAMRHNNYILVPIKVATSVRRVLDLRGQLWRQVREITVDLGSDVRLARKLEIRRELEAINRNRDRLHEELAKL
Chain of Luciferin 4-monooxygenase (Photinus pyralis) (P08659 whole entry, looked up): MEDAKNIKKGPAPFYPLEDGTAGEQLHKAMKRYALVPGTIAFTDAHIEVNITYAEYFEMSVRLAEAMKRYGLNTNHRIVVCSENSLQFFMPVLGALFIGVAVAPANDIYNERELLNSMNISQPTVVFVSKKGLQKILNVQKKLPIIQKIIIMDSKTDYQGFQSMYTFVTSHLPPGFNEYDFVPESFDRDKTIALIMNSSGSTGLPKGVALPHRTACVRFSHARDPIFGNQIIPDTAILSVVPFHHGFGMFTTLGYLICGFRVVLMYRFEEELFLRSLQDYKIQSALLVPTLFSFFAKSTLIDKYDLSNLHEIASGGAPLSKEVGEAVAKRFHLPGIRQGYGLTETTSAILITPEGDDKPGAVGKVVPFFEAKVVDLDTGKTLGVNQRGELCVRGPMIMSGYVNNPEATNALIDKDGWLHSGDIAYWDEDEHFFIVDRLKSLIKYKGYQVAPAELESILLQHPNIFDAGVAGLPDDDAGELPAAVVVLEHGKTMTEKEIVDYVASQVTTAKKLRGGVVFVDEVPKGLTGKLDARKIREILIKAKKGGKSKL

C[C@]12CC[C@H](O)C[C@H]1CCC1C2CC[C@]2(C)[C@@H](c3ccc(=O)oc3)C[C@H]3O[C@]132 (stereo partly specified)
active: Potency (7G8) 11.2 µM
inactive: Potency [1] | Potency [2] | Potency [3] | Potency [4] | Potency [5] | Potency [6] | activity, negative = inhibition ([7]; parasite line A) -25.7% | activity, negative = inhibition ([7]; parasite line B) -8.73% | Potency (3D7) | Potency (AA1029) | Potency (ATS189) | Potency (ATS95) | Potency (C2A) | Potency (CP185) | Potency (CP191) | Potency (CP192) | Potency (CP194) | Potency (CP201) | Potency (CP211) | Potency (CP215) | Potency (CP217) | Potency (CP238) | Potency (CP247) | Potency (CP250) | Potency (CP252)

Reference: PubChem BioAssay (NCATS)
